Data on 10 compounds can be found in PubChem BioAssay (NCI).

Assay [1] in a line: NCI Yeast Anticancer Drug Screen. Data for the rad50 strain (AID 155).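 Also: 0% = growth of vehicle-only cultures of the same strain.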 To be noted: S. cerevisiae rad50 strain growth inhibition, hits give high values. A digest of the protocol:
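A DNA repair-deficient yeast mutant serves as the test organism; compound-induced growth inhibition is calculated against vehicle-treated cells.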

The nature of assay [2]: NCI Yeast Anticancer Drug Screen. Data for the mec2-1 strain (AID 157). To be noted: S. cerevisiae mec2-1 strain, hits give high values. A digest of the protocol:
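Each compound was tested on mec2-1 yeast, a strain altered in DNA damage repair or cell cycle control. Growth inhibition is reported relative to vehicle.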

Assay [3] is described as follows: NCI Yeast Anticancer Drug Screen. Data for the sgs1 mgt1 strain (AID 161).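 Also: 0% = growth of cultures given vehicle only.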 To be noted: S. cerevisiae sgs1 mgt1 strain, hits give high values. A digest of the protocol:
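Inhibition of yeast growth, normalised to vehicle-treated controls, is reported for a strain bearing genetic alterations in DNA damage repair.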

Assay [4] in a line: NCI Yeast Anticancer Drug Screen. Data for the cln2 rad14 strain (AID 165).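 Also: 0% = growth equal to vehicle treated cultures.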 To be noted: S. cerevisiae cln2 rad14 strain, hits give high values. A digest of the protocol:
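Test compounds were added to cln2 rad14 yeast cultures; inhibition of growth was then determined by comparison with vehicle treatment.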

The nature of assay [5]: NCI Yeast Anticancer Drug Screen. Data for the bub3 strain (AID 167). To be noted: S. cerevisiae bub3 mutant strain, hits give high values. A digest of the protocol:
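Inhibition values come from growth of compound-treated mutant yeast normalised to vehicle-treated controls.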

Assay [6] can be described thus: NCI Yeast Anticancer Drug Screen. Data for the mlh1 rad18 strain (AID 175). To be noted: S. cerevisiae mlh1 rad18 strain growth inhibition, hits give high values. A digest of the protocol: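 Inhibition values reflect reduced growth of mutant yeast versus vehicle-treated controls following compound exposure; the mutations affect DNA damage repair.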
Setting [7] is: at 5.0 µM (retest, dose inferred, filed as 0.5).
[8] abbreviates: at 50.0 µM (retest, dose inferred, filed as 5.0).

This is part of a sample that, as a whole, favours compounds with a hit. Of some 79,000 tested, about 15% had one in any assay. Values without a mark were called inactive. Calls of active or inactive are those of the source. Rule as the data show it: active = growth inhibition above about 70%; inactive = the rest.

Take `C/C(=N/NC(=O)C[n+]1ccccc1)C(CN(CC(C)C)CC(C)C)C(=O)Nc1ccc(C)cc1C` (stereo not given): the growth inhibition is 5% in assay [1] (setting [7]); 5% in assay [1] (setting [8]); 30.1% in assay [1] (at 50.0 µM); -10% in assay [2] (setting [7]); -10% in assay [2] (setting [8]); 40.2% in assay [2] (at 50.0 µM). Besides, the growth inhibition in assay [3] (setting [7]) was 5%; in assay [3] (setting [8]) it was 5%; in assay [3] (at 50.0 µM), 8.65%; in assay [4] (setting [7]), 5%; in assay [4] (setting [8]) it was 5%; in assay [4] (at 50.0 µM) it was 41%. The growth inhibition was 12% in assay [5] (setting [7]); 12% in assay [5] (setting [8]); 58% in assay [5] (at 50.0 µM); 6% in assay [6] (setting [7]); 6% in assay [6] (setting [8]); 70.2% (active) in assay [6] (at 50.0 µM).
Turning to `Cc1cccc(C)c1NC(=O)CCc1nnc(N)n1N`, the growth inhibition in assay [1] (setting [7]) is 17%; in assay [1] (setting [8]) it was 4%; in assay [1] (at 50.0 µM) it was -20.6%; in assay [2] (setting [7]), -1%; in assay [2] (setting [8]), -3%; in assay [2] (at 50.0 µM), 3.75%. The growth inhibition in assay [3] (setting [7]) is 7%; in assay [3] (setting [8]), -2%; in assay [3] (at 50.0 µM), 18.8%; in assay [4] (setting [7]), -6%; in assay [4] (setting [8]), 6%; in assay [4] (at 50.0 µM), -23.4%. Also, the growth inhibition was -3% in assay [5] (setting [7]); -2% in assay [5] (setting [8]); 8.7% in assay [5] (at 50.0 µM); -3% in assay [6] (setting [7]); -1% in assay [6] (setting [8]); 16.4% in assay [6] (at 50.0 µM).
As to `CCCCN(CCCC)C(=O)c1ccc(OC(=O)OCC)c(OC)c1`, the growth inhibition in assay [1] (setting [7]) was 4%; in assay [1] (setting [8]), 6%; in assay [1] (at 50.0 µM) it was 56.9%; in assay [2] (setting [7]), 0%; in assay [2] (setting [8]), 10%; in assay [2] (at 50.0 µM) it was 37%. Also, the growth inhibition is 2% in assay [3] (setting [7]); 31% in assay [3] (setting [8]); 49.8% in assay [3] (at 50.0 µM); 4% in assay [4] (setting [7]); 17% in assay [4] (setting [8]); 8.8% in assay [4] (at 50.0 µM). Further, the growth inhibition in assay [5] (setting [7]) is 2%; in assay [5] (setting [8]) it was 24%; in assay [5] (at 50.0 µM), 85.1% (active); in assay [6] (setting [7]), -2%; in assay [6] (setting [8]), 29%; in assay [6] (at 50.0 µM), 17%.
Regarding `c1ccc(OCCN2CCN(CCOc3ccccc3)CC2)cc1`, the growth inhibition was 21% in assay [1] (setting [7]); 29% in assay [1] (setting [8]); 71.7% (active) in assay [1] (at 50.0 µM); 31% in assay [2] (setting [7]); 45% in assay [2] (setting [8]); 32.2% in assay [2] (at 50.0 µM). In addition, the growth inhibition in assay [3] (setting [7]) was 41%; in assay [3] (setting [8]), 55%; in assay [3] (at 50.0 µM), 67.1%; in assay [4] (setting [7]), 45%; in assay [4] (setting [8]), 47%; in assay [4] (at 50.0 µM), 76.4% (active). In addition, the growth inhibition was 43% in assay [5] (setting [7]); 53% in assay [5] (setting [8]); 56.7% in assay [5] (at 50.0 µM); 44% in assay [6] (setting [7]); 61% in assay [6] (setting [8]); 44.1% in assay [6] (at 50.0 µM).
For the compound `C=CCOC(=O)OCCCO`, the growth inhibition in assay [1] (setting [7]) was 0%; in assay [1] (setting [8]), -3%; in assay [1] (at 50.0 µM), 91.7% (active); in assay [2] (setting [7]) it was -1%; in assay [2] (setting [8]) it was -1%; in assay [2] (at 50.0 µM) it was 99.2% (active). For the same compound, the growth inhibition is 2% in assay [3] (setting [7]); -1% in assay [3] (setting [8]); 97.2% (active) in assay [3] (at 50.0 µM); -5% in assay [4] (setting [7]); 2% in assay [4] (setting [8]); 95.8% (active) in assay [4] (at 50.0 µM). In addition, the growth inhibition is -1% in assay [5] (setting [7]); -3% in assay [5] (setting [8]); 98.8% (active) in assay [5] (at 50.0 µM); -1% in assay [6] (setting [7]); -1% in assay [6] (setting [8]); 95.5% (active) in assay [6] (at 50.0 µM).
For `CCOC(=O)C1=C(C)Oc2cc3c(cc2C1c1cc(OC)c(OC)c(OC)c1)OCO3` (stereo not given), the growth inhibition in assay [1] (setting [7]) was 8%; in assay [1] (setting [8]), 40%; in assay [1] (at 50.0 µM) it was 54.6%; in assay [2] (setting [7]), 11%; in assay [2] (setting [8]), 64%; in assay [2] (at 50.0 µM) it was 28.9%. The growth inhibition in assay [3] (setting [7]) was -1%; in assay [3] (setting [8]), 37%; in assay [3] (at 50.0 µM), 47.3%; in assay [4] (setting [7]), 11%; in assay [4] (setting [8]), 89% (active); in assay [4] (at 50.0 µM), 19.1%. The growth inhibition is 36% in assay [5] (setting [7]); 94% (active) in assay [5] (setting [8]); 55.6% in assay [5] (at 50.0 µM); 12% in assay [6] (setting [7]); 83% (active) in assay [6] (setting [8]); 45.8% in assay [6] (at 50.0 µM).
As for `CCN(CC)CCCCCCNc1cc(Cl)cc2cccnc12`, the growth inhibition in assay [1] (setting [7]) is 18%; in assay [1] (setting [8]) it was 71% (active); in assay [1] (at 50.0 µM) it was 91.6% (active); in assay [2] (setting [7]), 14%; in assay [2] (setting [8]), 64%; in assay [2] (at 50.0 µM) it was 89.9% (active). The growth inhibition in assay [3] (setting [7]) is 28%; in assay [3] (setting [8]), 94% (active); in assay [3] (at 50.0 µM), 97.5% (active); in assay [4] (setting [7]), 26%; in assay [4] (setting [8]), 68%; in assay [4] (at 50.0 µM), 97% (active). Also, the growth inhibition in assay [5] (setting [7]) was 42%; in assay [5] (setting [8]), 79% (active); in assay [5] (at 50.0 µM) it was 85.4% (active); in assay [6] (setting [7]), 27%; in assay [6] (setting [8]), 84% (active); in assay [6] (at 50.0 µM), 97.5% (active).
As to `[CH3][Sn]1([CH3])[O]C(=O)CCN=Cc2c(ccc3ccccc23)[O][Sn]([CH3])([CH3])[O]C(=O)CCN=Cc2c(ccc3ccccc23)[O]1`, the growth inhibition in assay [1] (setting [7]) was 57%; in assay [1] (setting [8]), 98% (active); in assay [1] (at 50.0 µM), 90.6% (active); in assay [2] (setting [7]) it was 61%; in assay [2] (setting [8]), 99% (active); in assay [2] (at 50.0 µM), 92.8% (active). Further, the growth inhibition was 82% (active) in assay [3] (setting [7]); 99% (active) in assay [3] (setting [8]); 93% (active) in assay [3] (at 50.0 µM); 24% in assay [4] (setting [7]); 99% (active) in assay [4] (setting [8]); 91.7% (active) in assay [4] (at 50.0 µM). For the same compound, the growth inhibition in assay [5] (setting [7]) is 84% (active); in assay [5] (setting [8]), 98% (active); in assay [5] (at 50.0 µM), 92.3% (active); in assay [6] (setting [7]), 93% (active); in assay [6] (setting [8]), 99% (active); in assay [6] (at 50.0 µM), 89.8% (active).
`CCN(CC)c1ccc(N=Nc2ccc(Br)cn2)c(O)c1`: the growth inhibition was -1% in assay [1] (setting [7]); 51% in assay [1] (setting [8]); 96.8% (active) in assay [1] (at 50.0 µM); -4% in assay [2] (setting [7]); 84% (active) in assay [2] (setting [8]); 95.5% (active) in assay [2] (at 50.0 µM). In addition, the growth inhibition was -3% in assay [3] (setting [7]); 79% (active) in assay [3] (setting [8]); 97.1% (active) in assay [3] (at 50.0 µM); -2% in assay [4] (setting [7]); 46% in assay [4] (setting [8]); 94.7% (active) in assay [4] (at 50.0 µM). The growth inhibition in assay [5] (setting [7]) is 1%; in assay [5] (setting [8]) it was 71% (active); in assay [5] (at 50.0 µM), 97.2% (active); in assay [6] (setting [7]) it was -1%; in assay [6] (setting [8]), 77% (active); in assay [6] (at 50.0 µM), 97.2% (active).
Turning to `CC(=O)Oc1c(C)cc(C)cc1Cc1cc(C(C)=O)cc(Cc2cc(C)cc(C)c2OC(C)=O)c1OC(C)=O`, the growth inhibition was 30% in assay [1] (setting [7]); 91% (active) in assay [1] (setting [8]); 94.5% (active) in assay [1] (at 50.0 µM); 17% in assay [2] (setting [7]); 88% (active) in assay [2] (setting [8]); 93.2% (active) in assay [2] (at 50.0 µM). Also, the growth inhibition is 47% in assay [3] (setting [7]); 91% (active) in assay [3] (setting [8]); 95.6% (active) in assay [3] (at 50.0 µM); 28% in assay [4] (setting [7]); 88% (active) in assay [4] (setting [8]); 97% (active) in assay [4] (at 50.0 µM). Besides, the growth inhibition in assay [5] (setting [7]) was 22%; in assay [5] (setting [8]) it was 87% (active); in assay [5] (at 50.0 µM) it was 94.3% (active); in assay [6] (setting [7]) it was 46%; in assay [6] (setting [8]), 91% (active); in assay [6] (at 50.0 µM) it was 92.5% (active).
